Records with an inconclusive call do not appear. A number with no mark means an inactive call. The call rests on the fitted dose curve; in most records, active means well fitted inhibition curve with a large enough effect; inconclusive means small, poorly fitted or top-dose-only effect; inactive means flat fitted curve, though single readings scatter.
Each compound was assayed on CP268 (assay: qHTS profiling for inhibitors of Plasmodium falciparum proliferation (AID 504749;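 further: 0% = DMSO vehicle and full inhibition = artemisinin control; nearly all actives have a fitted effect of over 60% in size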)). Settings: P. falciparum in erythrocytes, SYBR Green DNA, 72 h; series mostly up to 28.7 µM; activity, negative = inhibition: at the top concentration.
In short: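 SYBR Green fluorescence of parasite DNA, read after lysis and overnight dark incubation, measured growth over 72 h in erythrocyte culture at 0.3% parasitemia and 2.5% hematocrit. Data normalised to DMSO and 0.29 uM artemisinin, with plate-drift correction.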
In the case of `CCCOC(=O)c1ccccc1O`, the “activity, negative = inhibition” value is reported as 2.36%. In the case of `COc1cc2c(cc1OC)[C@@H](Cc1cc(OC)c(OC)c(OC)c1)[N+](C)(CCCOC(=O)CC/C=C/CCC(=O)OCCC[N+]1(C)CCc3cc(OC)c(OC)cc3[C@H]1Cc1cc(OC)c(OC)c(OC)c1)CC2` (some centres undefined), the “activity, negative = inhibition” value is reported as 6.74%. `OC[C@H]1O[C@@](CO)(O[C@H]2O[C@H](CO)[C@@H](O)[C@H](O)[C@H]2O)[C@@H](O)[C@@H]1O` was tested, and the “activity, negative = inhibition” value was -2.55%. `CCC(Cc1c(I)cc(I)c(O)c1I)C(=O)O` (centres undefined) was tested, and the “activity, negative = inhibition” value was -4.24%. With `Nc1ncnc2c1ncn2CCOCP(=O)(O)O` the “activity, negative = inhibition” value was 0.575%. With `O=C(O)CCC/C=C\C[C@@H]1[C@@H](/C=C/[C@@H](O)COc2cccc(Cl)c2)[C@H](O)C[C@@H]1O` the “activity, negative = inhibition” value was 2.45%. `N=C(N)n1cccn1` was tested, and the “activity, negative = inhibition” value was -7.09%. For `CCSc1ccc2c(c1)N(CCCN1CCN(C)CC1)c1ccccc1S2`, the “activity, negative = inhibition” value was -1.25% [at 12.8 µM]. For `CC(C)c1nc(N(C)S(C)(=O)=O)nc(-c2ccc(F)cc2)c1/C=C/C(O)CC(O)CC(=O)O` (centres undefined), the “activity, negative = inhibition” value was -3.82%. `CCOC(C)OCC` was tested, and the “activity, negative = inhibition” value was -0.598%. `NCCN` was tested, and the “activity, negative = inhibition” value was 1.24%. `CC(CC=O)CCCC(C)(C)O` (centres undefined) was tested, and the “activity, negative = inhibition” value was 0.672%. `CC(C)(COP(=O)(O)OP(=O)(O)OC[C@H]1O[C@@H](n2cnc3c(N)ncnc32)[C@H](O)[C@@H]1OP(=O)(O)O)C(O)C(=O)NCCC(=O)NCCS` (some centres undefined) was tested, and the “activity, negative = inhibition” value was -2.48%. In the case of `O=C1c2ccccc2CN2C(=O)c3ccccc3CN12`, the “activity, negative = inhibition” value is reported as -0.828%. In the case of `O=C1c2ccccc2C(=O)C1c1ccc(F)cc1`, the “activity, negative = inhibition” value is reported as -11.3%. In the case of `CNC(=O)C[C@@H](N)C(=O)N[C@@H](C(=O)N[C@@H]1C(=O)N2[C@@H]1SC(C)(C)[C@@H]2C(=O)O)c1ccc(O)cc1`, the “activity, negative = inhibition” value is reported as -0.647%. With `CCCCCc1ccc(C)cc1O` the “activity, negative = inhibition” value was -4.21%. In the case of `C=CC(C)(O)CC/C=C(\C)CCC=C(C)C` (centres undefined), the “activity, negative = inhibition” value is reported as -1.63%. `Cc1ccc(S(=O)(=O)NCl)cc1` was tested, and the “activity, negative = inhibition” value was -2.74%. `CN1c2c(nc(N)[nH]c2=O)NCC1CNc1ccc(C(=O)NC(CCC(=O)O)C(=O)O)cc1` (centres undefined) was tested, and the “activity, negative = inhibition” value was -0.186%. `NC(=O)[C@@H]1CCCN1C(=O)[C@H](Cc1cnc[nH]1)NC(=O)[C@@H]1CCC(=O)N1` was tested, and the “activity, negative = inhibition” value was -2.2%. With `CN(C)CCOc1ccc(/C(=C(/CCCl)c2ccccc2)c2ccccc2)cc1` the “activity, negative = inhibition” value was -4.71%. With `CC1(O)CCC(C(C)(C)O)CC1` (centres undefined) the “activity, negative = inhibition” value was -0.113%. For `COc1ccccc1N1CCN(CCCC(=O)c2ccc(F)cc2)CC1`, the “activity, negative = inhibition” value was -1.66%. In the case of `CC(C)[C@@H](N)C(=O)O`, the “activity, negative = inhibition” value is reported as -2.59%. With `CN(C)c1ccc(C(=C2C=CC(=[N+](C)C)C=C2)c2c(O)c(S(=O)(=O)[O-])cc3cc(S(=O)(=O)O)ccc23)cc1` the “activity, negative = inhibition” value was -4.47%. For `COc1cc(S(C)=O)ccc1-c1nc2ncccc2[nH]1` (centres undefined), the “activity, negative = inhibition” value was 9.07%. `Oc1cc(O)cc(O)c1` was tested, and the “activity, negative = inhibition” value was -3.51%. With `N[C@H](CC(=O)O)C(=O)O` the “activity, negative = inhibition” value was -1.83%. `C/C=C/C=C/C(=O)O` was tested, and the “activity, negative = inhibition” value was -0.364%. For `C=C(C)C1CC=C(C)CC1` (centres undefined), the “activity, negative = inhibition” value was -4%. For `Nc1ncnc2c1ncn2[C@H]1CC[C@@H](CO)O1`, the “activity, negative = inhibition” value was -2.47%. `NCC[C@H](O)C(=O)N[C@@H]1C[C@H](N)[C@@H](O[C@H]2O[C@H](CN)CC[C@H]2N)[C@H](O)[C@H]1O[C@H]1O[C@H](CO)[C@@H](O)[C@H](N)[C@H]1O` was tested, and the “activity, negative = inhibition” value was 4.47%. With `[O]=[Bi][O]C(=O)[O][Bi]=[O]` the “activity, negative = inhibition” value was -2.87%. `Cc1c(Cl)cccc1Nc1ncccc1C(=O)O` was tested, and the “activity, negative = inhibition” value was -1.83%. In the case of `CC1(C)S[C@@H]2[C@H](NC(=O)C3(N)CCCCC3)C(=O)N2[C@H]1C(=O)O`, the “activity, negative = inhibition” value is reported as -0.876%. With `CCCCCCCCCCCC(=O)OCC(O)CO` (centres undefined) the “activity, negative = inhibition” value was -6.44%. In the case of `COc1ccc(C(=O)c2ccc(C)cc2)c(O)c1`, the “activity, negative = inhibition” value is reported as 3.31%. `O=C1NCCN1c1ncc([N+](=O)[O-])s1` was tested, and the “activity, negative = inhibition” value was 1.27% [at 12.8 µM].
